{"source": "PubChem BioAssay", "note": "Unmarked numbers belong to inactive results. The rule behind the calls is not given here."}
{"target": "Pantothenate synthetase (Mycobacterium tuberculosis (strain ATCC 25618 / H37Rv)) (UniProt P9WIL5)", "sequence (P9WIL5 whole entry, looked up)": "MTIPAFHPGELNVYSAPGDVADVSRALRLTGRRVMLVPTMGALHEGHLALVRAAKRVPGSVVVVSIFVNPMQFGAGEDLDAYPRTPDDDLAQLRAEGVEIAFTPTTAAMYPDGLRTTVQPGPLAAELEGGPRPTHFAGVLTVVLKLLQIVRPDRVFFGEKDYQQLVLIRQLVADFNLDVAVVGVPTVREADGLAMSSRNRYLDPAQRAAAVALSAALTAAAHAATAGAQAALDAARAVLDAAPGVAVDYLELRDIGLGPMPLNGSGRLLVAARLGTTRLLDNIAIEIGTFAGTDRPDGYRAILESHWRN", "assay": "Recombinant Mtb pantothenate synthetase (PanC) inhibitors, coupled enzyme, confirmatory (AID 375);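 note: 0% = full reaction with vehicle and 100% = no enzyme background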", "details": "coupled enzyme assay; at 10 µM, active compounds read high", "units": {"inhibition": "%"}}
{"smiles": "Cc1ccc(CS(=O)(=O)Cc2ccc(C(=O)NCc3ccccn3)o2)cc1", "inhibition": 0}
{"smiles": "COc1cccc(NC(=O)NC2(C(F)(F)F)Oc3ccccc3O2)c1", "inhibition": 0}
{"smiles": "COC(=O)c1ccc(CSc2nnc(-c3ccncc3)o2)o1", "inhibition": 0}
{"smiles": "CN(C)c1ccc(O)c2c1CC1CC3[C@@H](N(C)C)C(=O)C(C(N)=O)=C(O)[C@]3(O)C(=O)C1=C2O", "note": "(stereo partly specified)", "inhibition": 0}
{"smiles": "O=C(Cn1nnc(-c2ccncc2)n1)Nc1ccc2c(c1)CCC2", "inhibition": 0}
{"smiles": "O=C(CSc1ncnc2c1cnn2Cc1ccccc1)Nc1ccc2c(c1)OCCO2", "inhibition": 5}
{"smiles": "O=C(OCC(=O)c1c[nH]c2ccccc12)C1=COCCO1", "inhibition": 0}
{"smiles": "COc1ccc(CCNC(=O)c2cc(-c3cc(C)c(C)cc3O)n[nH]2)cc1OC", "inhibition": 0}
{"smiles": "CCOC(=O)N1CCC(NC(=O)CCN2C(=O)COc3ccccc32)CC1", "inhibition": 0}
{"smiles": "COc1ccccc1Nc1ccc(C(=O)NC2CCCCC2)cn1", "inhibition": 0}
{"smiles": "Cc1cc(C)nc(NC(=O)c2cnc3sccn3c2=O)n1", "inhibition": 13}
{"smiles": "COc1ccc(C2C3=C(OC(C)=O)c4ccccc4C3=Nc3c2c(=O)n(C)c(=O)n3C)cc1", "note": "(stereo unspecified)", "inhibition": 2}
{"smiles": "O=C(CSc1nnc(-c2ccncc2)o1)Oc1ccccc1", "inhibition": 0}
{"smiles": "CCn1c(NCc2ccc(N(C)C)cc2)nc2ccccc21", "inhibition": 0}
{"smiles": "COc1ccc(CC(NC(C)=O)C(=O)N2CCN(C(=O)N(C(C)C)C(C)C)CC2)cc1", "note": "(stereo unspecified)", "inhibition": 0}
{"smiles": "c1n[nH]c(SCCCCSc2ncn[nH]2)n1", "inhibition": 6}
